Sampled rows, rich in hits. Any-hit rate of the full collection: about 11%.
NS1 inh: blocks influenza NS1 protein function; Potency, µM (highest dose often 46.1 µM), without a hit: top-dose activity, positive = more growth; actives 0.4% (n = 270,000); AID 2326; calls by dose curve; note: actives are rising curves; nearly all actives have a fitted effect of over 50% in size
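S. cerevisiae expressing influenza A NS1, grown in glucose, washed, then diluted 1:100 into pH 6.0 -URA galactose medium with 23 nl compound. Growth recovery read as OD600; NS1-free strain serves as control.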
Vaccinia mCherry: vaccinia inhibition (mCherry reporter). Vaccinia virus mCherry reporter infection, fluorescence. Potency, µM (top dose mostly 36.5 µM), without a hit: at the highest dose activity change, negative = inhibition, actives largely listed as inhibitors. actives 0.63% (n = 310,000). AID 720579; calls by dose curve; tested in A549 cells; note: % is set by controls: 0 for no effect and ±100 for the full control effect; nearly all actives have a fitted effect of over 35% in size
Pf growth 96h: P. falciparum growth inhibition at 96 hour, primary screen for plastid delayed-death inhibitors; P. falciparum luciferase reporter growth, 96 h; Potency, µM (doses to about 28.7 µM), without a hit: top-dose activity change, negative = inhibition, hits mostly inhibitors; actives 6.9% (n = 320,000); AID 504834; note: % is set by controls: 0 for no effect and ±100 for the full control effect
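Erythrocytes infected with luciferase-expressing P. falciparum were dispensed at 2% hematocrit and 0.05% parasitemia (final), then incubated with compounds 96 hours at 37 C in 5% CO2. Luminescence after detection reagent addition reported growth.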
HCV inhibitor: inhibitors of hepatitis C virus infection; Potency, µM (highest dose often 41.8 µM), inactives show top-dose activity change, negative = inhibition, actives largely listed as inhibitors; Huh7.5.1 HCVcc-Cre infection, luciferase reporter, 44 h; actives 3.4% (n = 340,000); note: % is set by controls: 0 for no effect and ±100 for the full control effect
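Reporter virus HCVcc-Cre (~0.5 moi) infects cells exposed to compound; seeding density 1,000 cells/well with 4 h settling beforehand. Luminescence, 15 sec read, taken 44 h post-infection following a 15 min RT substrate incubation.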
Pf growth 48h: P. falciparum growth inhibition at 48 hours (one generation). P. falciparum luciferase growth in erythrocytes, 48 h. Potency, µM (highest dose often 28.7 µM), for the others: at the highest dose activity change, negative = inhibition, actives largely listed as inhibitors. actives 5.9% (n = 310,000); note: % is set by controls: 0 for no effect and ±100 for the full control effect
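Firefly luciferase activity from engineered P. falciparum reports growth; inhibitors lower the luminescent signal. Cultures contained 2% hematocrit erythrocytes at 0.1% final parasitemia.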
Vaccinia Venus: inhibitors of vaccinia virus (Venus reporter); actives 0.46% (n = 330,000); Potency, µM (series often up to 36.5 µM), inactives show at the top dose activity change, negative = inhibition, actives largely listed as inhibitors; Vaccinia virus Venus reporter expression, fluorescence; calls by dose curve; tested in A549 cells; note: % is set by controls: 0 for no effect and ±100 for the full control effect; nearly all actives have a fitted effect of over 30% in size
Active calls of the source: *; i = inactive; ? = inconclusive; nt = no result given. Unless noted, calls come from the whole dose curve; as a rule, active = well fitted inhibition curve with a large enough effect; inconclusive = small, poorly fitted or top-dose-only effect, or another doubt; inactive = no such curve, though single readings can be large or run the other way. Potency is the fitted concentration of half-maximal effect.

SMILES	NS1 inh	Vaccinia mCherry	Pf growth 96h	HCV inhibitor	Pf growth 48h	Vaccinia Venus
Cc1ccccc1NS(=O)(=O)c1ccc(C(=O)NCC2(N3CCOCC3)CCCCC2)cc1	nt	nt	nt	-26%	nt	nt
COc1ccc(NC(=O)c2oc3ccc(S(=O)(=O)N4CCCCC4)cc3c2C)cc1	nt	-19%	nt	nt	nt	-19%
CCOC(=O)C1CCCN(C(=O)CN2C(=O)COc3ccc(C(C)(C)C)cc32)C1 (stereo not drawn)	13%	-13%	nt	-16%	?	-7%
Cc1ccc(/C(C#N)=C\c2cn(C)c3ccccc23)cc1	-36%	nt	nt	6.3µM*	-26%	nt
O=C(CCCN1C(=O)c2ccccc2C1=O)Nc1ccccc1	-2%	-10%	26%	12%	12%	-9%
COC(CNC(=O)c1cn(C)c2ccc(S(=O)(=O)N3CCOCC3)cc2c1=O)OC	0%	nt	9.3µM*	16%	-5%	nt
O=S(=O)(c1cccs1)N1CCC2(CC1)OCCO2	-4%	i	13µM*	7%	?	-5%
CCOC(=O)c1c(-c2ccccc2)csc1NC(=O)CSc1ccccc1	-10%	-11%	15%	-16%	?	0%
CCOC(=O)C1CCCN(C(=O)c2cccc(S(=O)(=O)N(Cc3ccccc3)c3ccccc3OC)c2)C1 (stereo not drawn)	nt	i	?	18%	10µM*	-16%
Cc1c(C(=O)N2CC(C)OC(C)C2)[nH]c2ccc(Br)cc12 (stereo not drawn)	-5%	-17%	13µM*	-11%	?	-11%
COc1ccc(-c2noc(C3CCCN(C(=O)c4cccc(F)c4)C3)n2)cc1 (stereo not drawn)	-9%	i	24%	?	-1%	-17%
CC1CCc2[nH]c3ccc(C(=O)NCCCOC(C)C)cc3c2C1 (stereo not drawn)	nt	nt	-11%	10µM*	12%	nt
Cc1nn(Cc2ccc(C(=O)N3CCOCC3)o2)c(C)c1Br	14%	-13%	-13%	0%	3%	-5%
NC(=O)C1(N2CCCCC2)CCN(C(=O)Nc2ccccc2C(F)(F)F)CC1	6%	nt	1.7µM*	0%	5%	-7%
CCOc1cc(Br)c(COc2ccc(C)nc2[N+](=O)[O-])cc1OCC	-10%	-15%	?	8.9µM*	?	4%
CCCc1cc(=O)oc2cc(C)cc(OC(C)C(=O)NCc3ccncc3)c12 (stereo not drawn)	-11%	nt	2.9µM*	?	3.3µM*	nt
O=C(c1ccco1)N1CCN(C(=O)c2cc3sccc3n2Cc2ccccc2)CC1	-1%	nt	-14%	-27%	12µM*	nt
CCN(CC)c1ccc(N=Cc2c(O)n(-c3ccc(OC)cc3)c(=O)[nH]c2=O)cc1	0%	-14%	10µM*	7%	nt	-5%
CC(C)(C)OC(=O)N/N=C\C=C\c1ccc2c(c1)OCO2	-6%	i	3.7µM*	-8%	141%	-8%
O=C(Nc1ccc(C(=O)N2CCCc3ccccc32)cc1)c1cccs1	-12%	i	-28%	-25%	-27%	-14%
O=C(CN(c1ccc(F)cc1)S(=O)(=O)c1ccccc1)N1CCOCC1	nt	-13%	nt	24%	nt	2%
CC(C)(C)c1ccc(C(=O)N2CCCC(c3nc4c(nnn4Cc4cccc(F)c4)c(=O)[nH]3)C2)cc1 (stereo not drawn)	nt	-9%	nt	nt	nt	-10%
COC(=O)c1cc(S(=O)(=O)N2CCN(c3ccc(C(C)=O)cc3)CC2)cn1C	-6%	nt	15%	-3%	-9%	nt
Cc1[nH]c2ccccc2c1/C=C/C(=O)c1ccccc1	-21%	?	116%	?	26%	-12%
CCc1ccccc1NS(=O)(=O)c1ccc2c(c1)NC(=O)CC(=O)N2	2%	i	8%	-4%	-5%	-12%
CC(=O)NCC1CCN(C(=O)C2CCC(=O)N(CCc3cccc(F)c3)C2)CC1 (stereo not drawn)	-5%	-6%	13µM*	14%	25%	-19%

Assay outcomes: PubChem BioAssay, National Center for Advancing Translational Sciences (NCATS)
